About 83,000 compounds went through this panel and 20% of them were active in at least one assay; those are over-represented in the sample as a whole.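 Step 1: grow cells in 96-well plates. Step 2: add test compound at a single concentration. Step 3: incubate 48 h. Step 4: record percent growth.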 The source made the active and inactive calls. Rule for the calls: active = growth percent below 10; inactive = the rest.
Tested on: SK-MEL-5 melanoma
Assay: NCI-60 one-dose screen, 48 h (100 = growth as untreated, 0 = no growth, -100 = all killed)
Details: 10 µM unless noted

Structure (SMILES) | growth
CSC1=CC(=O)c2ccccc2C1=O | 89.4% (inactive)
CC(C)(C)[Si](C)(C)OC1[C@@H](COC(=O)NC(=O)CCl)O[C@@H](n2cnc3c(N)ncnc32)[C@H]1O[Si](C)(C)C(C)(C)C (some centres not stated) | 61.4% (inactive)
COc1ccc(-c2c(-c3cc4c(c(OC)c3OC)OCO4)noc2N)cc1 | 16.5% (inactive)
Cc1nc2cc(Nc3nc(NCCN)nc(Nc4ccc(F)cc4)n3)ccc2n1Cc1ccccc1 | 86.6% (inactive)
COc1ccc(-n2c(SCc3cc(OC)c(OC)c(OC)c3)nc3ccc(C)cc3c2=O)c(OC)c1 | 17.6% (inactive)
COc1ccccc1-n1c(SCc2cc(OC)c(OC)c(OC)c2)nc2ccc(Cl)cc2c1=O | 27.7% (inactive)
CC(C)(C)[Si](C)(C)OC1[C@@H](CNC(=O)NC(=O)CCl)O[C@@H](n2cnc3c(N)ncnc32)[C@H]1O[Si](C)(C)C(C)(C)C (some centres not stated) | 90.6% (inactive)
CC[Si](CC)(CC)OC1[C@@H](O[Si](CC)(CC)CC)[C@@H](CNC(=O)NC)O[C@H]1n1cnc2c(NC(=O)Nc3ccccc3)ncnc21 (some centres not stated) | 95.1% (inactive)

Tested on: UACC-62 melanoma
Assay: as above
Details: 10 µM unless noted

Structure (SMILES) | growth
Cc1nc2nc(C(F)(F)F)[nH]c2nc1C | 102% (inactive)
CC1=CN2C(=NC3=C(CCCC/C3=C\c3ccccc3)C2c2ccccc2)S1 (configuration not stated) | 83.8% (inactive)
CSC1=CC(=O)c2ccccc2C1=O | 79.7% (inactive)
CNc1ccc(Br)cc1-c1n[nH]c(=O)[nH]c1=O | 105% (inactive)
COc1ccc(Nc2[nH]n(C3=Nc4ccccc4Sc4ccccc43)c(=O)c2C#N)cc1 | 32.8% (inactive)
O=[N+]([O-])c1cc2c(cc1Br)-c1ccccc1C2 | 82% (inactive)
CC(C)(C)[Si](C)(C)OC1[C@@H](COC(=O)NC(=O)CCl)O[C@@H](n2cnc3c(N)ncnc32)[C@H]1O[Si](C)(C)C(C)(C)C (some centres not stated) | 75.2% (inactive)
Clc1nc(-c2ccccn2)nc2sc3c(c12)CCCCCC3 | 96% (inactive)
Cc1ccc(N=c2nc3sc4c(C)ccc(C)c4n3c(N)c2C#N)cc1 | 77.9% (inactive)
O=c1[nH]c(-c2ccncc2)nc2sc3c(c12)CCCCCC3 | 88% (inactive)
CCOC(=O)C1=C(C)N2C(=NC3=C(CCCC/C3=C\c3cc(OC)c(OC)c(OC)c3)C2c2cc(OC)c(OC)c(OC)c2)S1 (configuration not stated) | 39.9% (inactive)
COc1ccc(-c2c(-c3cc4c(c(OC)c3OC)OCO4)noc2N)cc1 | 37.5% (inactive)
CCOC(=O)c1sc(NC(=O)CN2CCC(Cc3ccccc3)CC2)nc1C | 114% (inactive)
O=c1nc(NO)[nH]c(=O)n1Cc1ccccc1 | 105% (inactive)
O=c1nc(NO)[nH]c(=O)n1Cc1ccc(F)cc1 | 108% (inactive)
O=c1[nH]c(=S)[nH]c(=O)n1Cc1cccc2ccccc12 | 89.7% (inactive)
CC(=O)Nc1ccccc1-c1n[nH]c(=O)[nH]c1=O | 103% (inactive)

Structure (SMILES) | growth
CC(C)(C)[Si](C)(C)OC1[C@@H](O[Si](C)(C)C(C)(C)C)[C@@H](CNC(=O)NC(=O)C(F)(F)F)O[C@H]1n1cnc2c(NC(=O)Nc3ccccc3)ncnc21 (some centres not stated) | 84.3% (inactive)
CCOC(=O)C1=C(C)N2C(=NC3=C(CCCC/C3=C\c3ccccc3)C2c2ccccc2)S1 (configuration not stated) | 85.5% (inactive)
COc1ccc(-n2c(SCc3cc(OC)c(OC)c(OC)c3)nc3ccc(C)cc3c2=O)c(OC)c1 | 24.3% (inactive)
NC(=O)c1nc2c([nH]c1=O)CCCC2 | 106% (inactive)
COc1ccccc1-n1c(SCc2cc(OC)c(OC)c(OC)c2)nc2ccc(Cl)cc2c1=O | 34.3% (inactive)
O=c1[nH]c(-c2ccccn2)nc2sc3c(c12)CCCCCC3 | 45.6% (inactive)
CC(C)(C)[Si](C)(C)OC1[C@@H](CNC(=O)NC(=O)CCl)O[C@@H](n2cnc3c(N)ncnc32)[C@H]1O[Si](C)(C)C(C)(C)C (some centres not stated) | -75% (active)
CC[Si](CC)(CC)OC1[C@@H](O[Si](CC)(CC)CC)[C@@H](CNC(=O)NC)O[C@H]1n1cnc2c(NC(=O)Nc3ccccc3)ncnc21 (some centres not stated) | 73% (inactive)
Cc1ccc(S(=O)(=O)N(c2ccc(Cl)cc2)c2ccc(Br)cc2C(=O)O)cc1 | 105% (inactive)
Cc1ccc(-c2nnc(COc3ccc(-c4nnc(N)s4)cc3)o2)cc1 | 83.2% (inactive)
COc1cc2nc(SCc3cc(OC)c(OC)c(OC)c3)n(-c3ccccc3OC)c(=O)c2cc1OC | 72.5% (inactive)
CN1CCc2c(c3ccccc3c3ccccc23)C1 | 61.3% (inactive)
N#Cc1ccc(C(F)(F)F)nc1N1CCC(C(=O)Nc2ccc(Cl)cc2)CC1 | 84.8% (inactive)
COC(=O)C1C2CC3c4[nH]c5cc(OC)ccc5c4CCN3CC2CC(OC2CCCCO2)C1OC (configuration not stated) | 99.3% (inactive)
c1ccc(-c2nc(N3CCOCC3)c3c4c(sc3n2)CCCCCC4)nc1 | 51.7% (inactive)
Nc1c(Br)cc(Br)cc1-c1n[nH]c(=O)[nH]c1=O | 106% (inactive)
Nc1ccccc1-c1n[nH]c(=O)[nH]c1=O | 89% (inactive)

Reference: PubChem BioAssay (NCI)
